{"source": "PubChem BioAssay (NCATS)", "note": "Several values for one entry are separate records, joined by “and”; a condition that tells them apart may be missing. Equal values may be shown once. Activity calls are given as the source filed them. Calls come from the whole dose curve. Potency is the fitted concentration of half-maximal effect."}
{"target": "Glucocorticoid receptor (Homo sapiens) (UniProt P04150)", "sequence (P04150 whole entry, looked up)": "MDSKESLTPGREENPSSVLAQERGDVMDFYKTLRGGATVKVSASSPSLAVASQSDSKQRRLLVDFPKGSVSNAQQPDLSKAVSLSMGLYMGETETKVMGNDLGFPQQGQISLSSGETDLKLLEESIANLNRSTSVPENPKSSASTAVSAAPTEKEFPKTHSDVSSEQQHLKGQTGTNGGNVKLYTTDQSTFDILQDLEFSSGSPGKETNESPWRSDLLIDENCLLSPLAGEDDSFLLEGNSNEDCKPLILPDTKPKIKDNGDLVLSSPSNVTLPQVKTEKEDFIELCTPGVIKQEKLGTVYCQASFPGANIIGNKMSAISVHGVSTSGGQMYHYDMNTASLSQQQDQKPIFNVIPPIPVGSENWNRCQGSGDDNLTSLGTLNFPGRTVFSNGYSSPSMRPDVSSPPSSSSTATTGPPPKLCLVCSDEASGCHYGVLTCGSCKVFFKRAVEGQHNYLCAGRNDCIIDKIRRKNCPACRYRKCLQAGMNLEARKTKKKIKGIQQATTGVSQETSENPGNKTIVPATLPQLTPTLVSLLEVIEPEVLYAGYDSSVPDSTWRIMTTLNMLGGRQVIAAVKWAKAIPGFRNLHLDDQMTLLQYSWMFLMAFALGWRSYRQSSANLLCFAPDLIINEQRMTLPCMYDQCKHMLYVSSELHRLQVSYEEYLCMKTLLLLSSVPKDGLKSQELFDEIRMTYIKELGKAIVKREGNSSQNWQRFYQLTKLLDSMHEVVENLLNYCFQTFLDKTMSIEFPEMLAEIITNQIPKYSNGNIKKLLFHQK", "experiment": "GR-EFC Redistribution (AID 451)", "settings": "CHO-K1 GR-EFC translocation, beta-gal luminescence, 2 h", "description": "NIH Molecular Libraries Screening Centers Network [MLSCN]\nNIH Chemical Genomics Center [NCGC]\nThe glucocorticoid receptor (GR) is a cytoplasmic receptor that belongs to the nuclear receptor family of ligand-dependent transcription factors. Upon glucocorticoid binding to its receptor, the glucocorticoid-GR complex translocates into the nucleus, where it binds as a dimer to specific DNA sequences (glucocorticoid response elements), enhancing or suppressing transcription of a wide variety of glucocorticoid-responsive genes. In addition to their important roles in normal physiology and metabolism, glucocorticoids are administered exogenously as treatments for a wide variety of allergic, autoimmune, and neoplastic conditions. Identification of compounds that modulate aspects of GR signalling would be useful in dissecting glucocorticoid response pathways as well as developing GR modulators with more targeted clinical effects.\nTraditionally, GR modulators have been identified using receptor binding or direct transactivation assays. However, assays for glucocorticoid-dependent nuclear translocation can also be used to screen for compounds affecting GR signaling.\nImmunocytochemical staining has been used to assay for GR translocation, but is not suitable for high throughout screening due to the multiple reagent addition and wash steps required. Recently, a novel cell-based GR assay in Enzyme Fragment Complementation (EFC) format was developed by DiscoveRx (Fremont, CA). The assay uses EFC of b-galactosidase (b-gal) as an indicator of GR-translocation in engineered CHO-K1 biosensor cells. The enzyme acceptor (EA) fragment of b-gal resides in the nucleus , as designed through the use of a proprietary set of sequence additions and modifications. The small peptide enzyme donor (ED) fragment of b-gal is fused directly to the C-terminus of GR, and is localized in the cytoplasm is the absence of receptor signaling. Upon binding to a GR ligand, the complex translocates to the nucleus, where intact enzyme activity is restored by complementation and b-gal activity is detected. We optimized this GR-EFC assay in homogenous 1536-well plate assay format for high throughput screening.\nNCGC Assay Protocol Summary:\nCHO-K1 cells stably expressing NLS-enzyme acceptor fragment (EA) of b-gal and GR-enzyme donor (ED) fragment of b-gal were maintained in F12 medium (Invitrogen, Carlsbad, CA) at 37 Celsius degrees under a humidified atmosphere containing 5% CO2 and 95% air. The medium contained 10% FBS, 2 mM L-glutamine, 50 U/ml penicillin 50 ug/ml streptomycin, and 250 ug/ml hygromycin and 500 ug/ml G418 (Invitrogen).\nGR-translocation was measured beta-gal enzyme activity using the PathHunter Detection Kit containing cell membrane permeablizing reagent and beta-gal substrate (DiscoveRx, Fremont, CA). All compounds were screened as titrations from 0.6 nM to 46 uM final concentration. The assay was performed in 1536-well format as follows:\n5 uL cell suspension (1,000 cells)/well\nIncubation at 37 Celsius degrees for two hours\n1.25 uL 1X detection buffer from the kit supplied by DiscoveRx\nIncubation at room temperature for one hour\nRead plate in luminescence mode in ViewLux plate reader (PerkinElmer)\nKeywords: NIH Roadmap, MLSCN, MLI, MLSMR, GR-EFC, GREFC, qHTS, NCGC"}
{"smiles": "Cn1ccnc1", "Potency": "> 46 µM (inactive)"}
{"smiles": "CC(C)(CO)Cc1cc(C(C)(C)C)c(O)c(C(C)(C)C)c1", "Potency": "> 46 µM (inactive)"}
{"smiles": "NC(=Nc1ccccc1)NC(=O)c1nc(Cl)c(N)nc1N", "Potency": "> 46 µM (inactive)"}
{"smiles": "O=c1[nH]c(=S)[nH]c(-c2ccccc2)c1Cc1c(O)ccc2ccccc12", "Potency": "> 9.22 µM (inactive)"}
{"smiles": "[Li+]", "Potency": "> 46 µM (inactive)"}
{"smiles": "Nc1ccc2c3c(cccc13)C(=O)NC2=O", "Potency": "> 46 µM (inactive)"}
{"smiles": "Cn1c(=O)c2[nH]c(C3CCCC3)nc2n(C)c1=O", "Potency": "> 46 µM (inactive)"}
{"smiles": "CC(C)(C)c1cc(/C=C(\\C#N)C(N)=S)cc(C(C)(C)C)c1O", "Potency": "> 46 µM (inactive)"}
{"smiles": "N=C(N)c1ccc(OCCCCCOc2ccc(C(=N)N)cc2)cc1", "note": "(tested in a mixture with another compound)", "Potency": "> 46 µM (inactive)"}
{"smiles": "c1ccc(CN2CCC3(CCCc4ccccc43)CC2)cc1", "Potency": "> 46 µM (inactive)"}
{"smiles": "NC(N)=NC(N)=Nc1ccccc1", "Potency": "> 46 µM (inactive)"}
{"smiles": "COc1cc(CNC(=O)CCCCCCC(C)C)ccc1O", "Potency": "> 46 µM (inactive)"}
{"smiles": "CCC(=O)N1CCN(C(=O)c2ccccc2)CC1", "Potency": "> 46 µM (inactive)"}
{"smiles": "CCCCOC(=O)NS(=O)(=O)c1sc(CC(C)C)cc1-c1ccc(Cn2c(CC)nc3c(C)cc(C)nc32)cc1", "Potency": "> 46 µM (inactive)"}
{"smiles": "CCc1ccc2c(-c3cccc(Cl)c3)nc(=O)n(CC)c2n1", "Potency": "> 46 µM (inactive)"}
{"smiles": "Cc1nc(N=Nc2cc(S(=O)(=O)O)c3cc([N+](=O)[O-])cc(S(=O)(=O)O)c3c2)c(COP(=O)(O)O)c(C=O)c1O", "Potency": "> 46 µM (inactive)"}
{"smiles": "COc1ccc(CCN(C)CCc2ccc(OC)c(OC)c2)cc1OC", "Potency": "> 46 µM (inactive)"}
{"smiles": "CC(=O)N[C@@H](Cc1c[nH]c2ccccc12)C(=O)OCc1cc(C(F)(F)F)cc(C(F)(F)F)c1", "Potency": "> 46 µM (inactive)"}
{"smiles": "C=CC[C@H](N)C(=O)O", "Potency": "> 46 µM (inactive)"}
{"smiles": "Nc1ncnc2c1c(-c1ccc(Oc3ccccc3)cc1)cn2C1CCCC1", "Potency": "> 46 µM (inactive)"}
{"smiles": "COc1ccccc1N1CCN(CCCCNC(=O)c2ccc3ccccc3c2)CC1", "Potency": "> 46 µM (inactive) and > 20.6 µM (inactive)"}
{"smiles": "COc1cc(/C=C(\\C#N)C(=O)c2ccc(O)c(O)c2)cc(I)c1O", "Potency": "> 46 µM (inactive)"}
{"smiles": "O=C(O)C1=CC(=C(c2ccc(O)c(C(=O)O)c2)c2ccc(O)c(C(=O)O)c2)C=CC1=O", "Potency": "> 46 µM (inactive)"}
{"smiles": "Cc1cccc(C(=O)NCN2CCN(c3ccccc3C#N)CC2)c1", "Potency": "> 46 µM (inactive)"}
{"smiles": "COc1ccccc1N1CCN(CCCNc2c(C)c(=O)n(C)c(=O)n2C)CC1", "Potency": "> 46 µM (inactive)"}
{"smiles": "N#C/C(=C\\c1ccc(O)c(O)c1)C(=O)NCCc1ccccc1", "Potency": "> 46 µM (inactive)"}
{"smiles": "N#Cc1cc2nc(O)c(O)nc2cc1[N+](=O)[O-]", "Potency": "> 46 µM (inactive)"}
{"smiles": "CN(C)CCCc1cc(C(=O)Nc2ccc(-c3ccncc3)cc2)ccc1O", "Potency": "> 46 µM (inactive)"}
{"smiles": "COc1ccc2c(c1)c(CC(=O)O)c(C)n2Cc1ccc(Cl)cc1", "Potency": "> 46 µM (inactive)"}
{"smiles": "NC[C@@H]1O[C@H](c2ccccc2)Cc2c1ccc(O)c2O", "Potency": "> 46 µM (inactive)"}
{"smiles": "CCCOC(=O)c1c(-c2ccccc2)nc(CC)c(C(=O)SCC)c1CCC", "Potency": "> 46 µM (inactive)"}
{"smiles": "Oc1ccc(Cn2cc[nH]c2=S)cc1", "Potency": "> 46 µM (inactive)"}
{"smiles": "CCCn1c(=O)c(C)cn2nc(N)nc12", "Potency": "> 46 µM (inactive)"}
{"smiles": "COc1ccccc1N1CCN(CCCCN2C(=O)c3ccccc3C2=O)CC1", "Potency": "> 46 µM (inactive)"}
{"smiles": "Cc1ccc2c(c1)C(N1CCN(C)CC1)=Nc1cccnc1N2", "Potency": "> 46 µM (inactive)"}
{"smiles": "CCSC(=N)N", "Potency": "> 46 µM (inactive)"}
{"smiles": "COc1cc(CC(=O)O)ccc1O", "Potency": "> 46 µM (inactive)"}
{"smiles": "C#CCn1c(=O)c2c(ncn2C)n(C)c1=O", "Potency": "> 46 µM (inactive)"}
{"smiles": "CCN(CC)CCOC(=O)c1cc(Cl)c(N)cc1OC", "Potency": "> 46 µM (inactive)"}
{"smiles": "O=C(O)C1=CCNCC1", "Potency": "> 46 µM (inactive)"}
